In PMC7862700, “An all-to-all approach to the identification of sequence-specific readers for epigenetic DNA modifications on cytosine” one finds binding signal data, which are given here for 20 sequences.

What all share (experiment): DAPPL (digital affinity profiling via proximity ligation, sequencing); 10 mM Tris-HCl pH 7.5, 50 mM NaCl, 1 mM DTT, 4% glycerol, room temperature, 30 min; GST-TFs on glutathione beads, 16-mer random dsDNA library, 0.1% formaldehyde crosslink after washing; high values mean tight binding
One experiment has as its target T1, FLI1 (Homo sapiens, UniProt Q01543 1-452).
T1 sequence: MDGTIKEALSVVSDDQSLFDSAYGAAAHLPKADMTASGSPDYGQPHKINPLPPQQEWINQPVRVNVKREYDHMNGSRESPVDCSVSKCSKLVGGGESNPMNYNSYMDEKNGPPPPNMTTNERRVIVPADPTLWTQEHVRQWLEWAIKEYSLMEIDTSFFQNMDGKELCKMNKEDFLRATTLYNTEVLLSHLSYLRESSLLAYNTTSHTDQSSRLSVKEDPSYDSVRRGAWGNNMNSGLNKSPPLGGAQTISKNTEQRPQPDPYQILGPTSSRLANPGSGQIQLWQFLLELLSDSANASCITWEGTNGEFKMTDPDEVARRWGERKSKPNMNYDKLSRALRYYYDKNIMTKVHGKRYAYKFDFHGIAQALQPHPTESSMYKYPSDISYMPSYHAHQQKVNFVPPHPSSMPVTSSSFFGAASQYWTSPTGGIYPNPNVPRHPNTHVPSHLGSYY
The following applies: protein: recombinant; tags: N-terminal GST; dsDNA, one strand shown. Summed up: (§1)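 Pools were built from human transcription factors expressed in yeast as GST fusions, captured on glutathione beads and DNA-barcoded, along with a tag-only sample. Incubation with 200 nmole of a 16-mer random double-stranded DNA library lasted 30 min at room temperature in Tris/NaCl/DTT/glycerol buffer, and was followed by washing, 0.1% formaldehyde crosslinking, proximity ligation, PCR amplification and Illumina NextSeq500 sequencing. Binding signal is the quotient of each hexamer's read frequency for a factor and its frequency for the tag-only sample.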

In another experiment the target is T2, ELK3 (Homo sapiens, UniProt P41970 1-407).
T2 sequence: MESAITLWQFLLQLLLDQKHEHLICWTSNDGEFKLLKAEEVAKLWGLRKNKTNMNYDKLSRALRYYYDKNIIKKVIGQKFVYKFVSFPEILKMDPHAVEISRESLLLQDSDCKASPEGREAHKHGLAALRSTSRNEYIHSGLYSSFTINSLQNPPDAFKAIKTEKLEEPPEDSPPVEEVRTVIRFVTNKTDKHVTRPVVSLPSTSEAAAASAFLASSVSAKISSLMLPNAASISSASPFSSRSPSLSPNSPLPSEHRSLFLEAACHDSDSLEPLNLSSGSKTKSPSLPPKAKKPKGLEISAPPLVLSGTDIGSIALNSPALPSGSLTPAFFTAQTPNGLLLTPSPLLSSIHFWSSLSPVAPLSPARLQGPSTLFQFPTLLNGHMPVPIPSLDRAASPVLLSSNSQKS
The following applies: protein: recombinant; tags: N-terminal GST; dsDNA, one strand shown. An outline of the steps: as §1

The next experiment has as its target T3, FEV (Homo sapiens, UniProt Q99581 1-238).
T3 sequence: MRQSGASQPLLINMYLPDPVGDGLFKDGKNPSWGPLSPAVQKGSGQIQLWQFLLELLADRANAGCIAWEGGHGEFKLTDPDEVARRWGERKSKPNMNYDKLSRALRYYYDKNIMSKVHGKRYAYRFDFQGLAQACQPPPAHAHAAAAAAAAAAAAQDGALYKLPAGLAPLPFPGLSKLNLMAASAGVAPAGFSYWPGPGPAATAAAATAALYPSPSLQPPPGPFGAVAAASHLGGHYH
The following applies: protein: recombinant; tags: N-terminal GST; dsDNA, one strand shown. An outline of the steps:
as §1

In another experiment the target is HSF1 (Homo sapiens, UniProt Q00613 1-529). The following applies: protein: recombinant; tags: N-terminal GST; chain copies: 3; dsDNA, one strand shown. An outline of the steps:
as §1

The target in another experiment is CRX (Homo sapiens, UniProt O43186 1-299). The following applies: protein: recombinant; tags: N-terminal GST; dsDNA, one strand shown. An outline of the steps:
as §1

Another experiment has as its target T4, ELF5 (Homo sapiens, UniProt Q9UKW6-2 1-255).
T4 sequence: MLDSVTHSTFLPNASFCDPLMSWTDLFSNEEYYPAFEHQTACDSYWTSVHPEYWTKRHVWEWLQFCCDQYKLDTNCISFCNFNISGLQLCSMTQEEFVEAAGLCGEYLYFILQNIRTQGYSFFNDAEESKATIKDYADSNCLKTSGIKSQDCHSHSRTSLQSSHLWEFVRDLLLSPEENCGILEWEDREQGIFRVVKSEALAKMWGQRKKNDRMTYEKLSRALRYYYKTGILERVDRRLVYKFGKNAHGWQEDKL
The following applies: protein: recombinant; tags: N-terminal GST; dsDNA, one strand shown. An outline of the steps: as §1

The next experiment concerns the target T5, ETV2 (Homo sapiens, UniProt O00321 1-342).
T5 sequence: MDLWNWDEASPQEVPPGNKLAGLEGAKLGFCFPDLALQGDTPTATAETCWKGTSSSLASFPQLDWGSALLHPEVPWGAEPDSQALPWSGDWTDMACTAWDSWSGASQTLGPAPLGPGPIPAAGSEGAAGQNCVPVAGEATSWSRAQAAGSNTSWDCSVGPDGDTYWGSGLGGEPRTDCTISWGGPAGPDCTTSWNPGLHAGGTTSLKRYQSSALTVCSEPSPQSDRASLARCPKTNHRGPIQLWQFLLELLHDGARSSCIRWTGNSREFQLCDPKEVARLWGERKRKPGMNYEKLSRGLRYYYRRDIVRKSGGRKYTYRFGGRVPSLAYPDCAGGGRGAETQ
The following applies: protein: recombinant; tags: N-terminal GST; dsDNA, one strand shown. An outline of the steps: as §1

Chain of CRX (O43186 whole entry): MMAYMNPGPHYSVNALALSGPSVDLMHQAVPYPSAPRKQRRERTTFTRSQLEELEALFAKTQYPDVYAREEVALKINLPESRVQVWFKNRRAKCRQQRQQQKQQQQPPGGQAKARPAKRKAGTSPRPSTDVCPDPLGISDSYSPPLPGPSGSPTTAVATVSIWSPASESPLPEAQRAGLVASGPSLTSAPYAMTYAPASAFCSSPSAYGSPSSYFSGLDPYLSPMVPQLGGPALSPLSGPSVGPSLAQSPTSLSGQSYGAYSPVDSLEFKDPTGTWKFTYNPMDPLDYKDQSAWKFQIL
Chain of HSF1 (Q00613 whole entry): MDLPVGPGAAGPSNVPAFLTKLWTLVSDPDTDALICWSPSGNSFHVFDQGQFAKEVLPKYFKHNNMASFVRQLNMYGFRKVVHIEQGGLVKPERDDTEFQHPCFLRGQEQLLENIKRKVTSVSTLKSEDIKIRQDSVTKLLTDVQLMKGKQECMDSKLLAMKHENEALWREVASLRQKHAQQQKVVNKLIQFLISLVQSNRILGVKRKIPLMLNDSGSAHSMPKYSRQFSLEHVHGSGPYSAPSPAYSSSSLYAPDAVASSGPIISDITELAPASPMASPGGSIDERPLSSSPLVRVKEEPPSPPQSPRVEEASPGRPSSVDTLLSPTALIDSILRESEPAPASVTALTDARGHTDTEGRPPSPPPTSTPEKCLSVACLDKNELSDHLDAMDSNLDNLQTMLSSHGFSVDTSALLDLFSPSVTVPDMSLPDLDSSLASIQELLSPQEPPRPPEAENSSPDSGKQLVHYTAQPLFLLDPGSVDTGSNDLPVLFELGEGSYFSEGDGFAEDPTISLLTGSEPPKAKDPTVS

On to TTGCCA, for which the binding signal with FLI1 is 1.07 fold enrichment (6-mer frequency, TF over GST control); with ELK3, 1.05 fold enrichment (6-mer frequency, TF over GST control); in the experiment with FEV, 1.11 fold enrichment (6-mer frequency, TF over GST control); in the experiment with HSF1, 1.01 fold enrichment (6-mer frequency, TF over GST control); in the experiment with CRX it was 1.06 fold enrichment (6-mer frequency, TF over GST control); with ELF5, 1.04 fold enrichment (6-mer frequency, TF over GST control).

For TAAGCA, the binding signal is 1.08 fold enrichment (6-mer frequency, TF over GST control) with FLI1; 1.04 fold enrichment (6-mer frequency, TF over GST control) with FEV; 1.29 fold enrichment (6-mer frequency, TF over GST control) with HSF1; 1.7 fold enrichment (6-mer frequency, TF over GST control) with CRX; 1.02 fold enrichment (6-mer frequency, TF over GST control) with ELF5.

In the case of CGTCTG, the binding signal was 1.13 fold enrichment (6-mer frequency, TF over GST control) with FLI1; 1.05 fold enrichment (6-mer frequency, TF over GST control) with ELK3; 1.03 fold enrichment (6-mer frequency, TF over GST control) with FEV; 1.01 fold enrichment (6-mer frequency, TF over GST control) with HSF1; 1.23 fold enrichment (6-mer frequency, TF over GST control) in the experiment with ETV2.

Consider GCTGGT, for which the binding signal in the experiment with FLI1 was 1.29 fold enrichment (6-mer frequency, TF over GST control); with ELK3 it was 1.19 fold enrichment (6-mer frequency, TF over GST control); with FEV, 1.1 fold enrichment (6-mer frequency, TF over GST control); in the experiment with HSF1 it was 1.06 fold enrichment (6-mer frequency, TF over GST control); with ETV2, 1.1 fold enrichment (6-mer frequency, TF over GST control); in the experiment with CRX it was 1.05 fold enrichment (6-mer frequency, TF over GST control). Further, the binding signal with ELF5 is 1.09 fold enrichment (6-mer frequency, TF over GST control).

Consider TGATAG, for which the binding signal with FLI1 is 1.14 fold enrichment (6-mer frequency, TF over GST control); with ELK3, 1.09 fold enrichment (6-mer frequency, TF over GST control); with HSF1, 1.02 fold enrichment (6-mer frequency, TF over GST control); with ETV2, 1.09 fold enrichment (6-mer frequency, TF over GST control); with CRX, 1.01 fold enrichment (6-mer frequency, TF over GST control).

As for CTAGCC, the binding signal with FLI1 was 1.07 fold enrichment (6-mer frequency, TF over GST control); in the experiment with ELK3 it was 1.1 fold enrichment (6-mer frequency, TF over GST control); in the experiment with HSF1, 1.05 fold enrichment (6-mer frequency, TF over GST control); with ETV2, 1.06 fold enrichment (6-mer frequency, TF over GST control).

As to GTAAGC, the binding signal with FLI1 was 1.02 fold enrichment (6-mer frequency, TF over GST control); with HSF1, 1.04 fold enrichment (6-mer frequency, TF over GST control); with CRX it was 1.51 fold enrichment (6-mer frequency, TF over GST control).

Consider GCTAGT, for which the binding signal with FLI1 was 1.1 fold enrichment (6-mer frequency, TF over GST control); with ELK3 it was 1.11 fold enrichment (6-mer frequency, TF over GST control); with FEV, 1.03 fold enrichment (6-mer frequency, TF over GST control); with HSF1, 1.12 fold enrichment (6-mer frequency, TF over GST control); with ETV2, 1.07 fold enrichment (6-mer frequency, TF over GST control).

TAGACT: the binding signal was 1.03 fold enrichment (6-mer frequency, TF over GST control) with FLI1; 1.32 fold enrichment (6-mer frequency, TF over GST control) in the experiment with HSF1; 1.27 fold enrichment (6-mer frequency, TF over GST control) in the experiment with CRX.

As to ACCTAG, the binding signal is 1.01 fold enrichment (6-mer frequency, TF over GST control) with FLI1; 1.03 fold enrichment (6-mer frequency, TF over GST control) in the experiment with FEV; 1.21 fold enrichment (6-mer frequency, TF over GST control) in the experiment with HSF1.

As to GATCAA, the binding signal is 1.01 fold enrichment (6-mer frequency, TF over GST control) with FLI1; 1.09 fold enrichment (6-mer frequency, TF over GST control) with ELK3; 1.25 fold enrichment (6-mer frequency, TF over GST control) with HSF1; 1.19 fold enrichment (6-mer frequency, TF over GST control) with ETV2; 1.52 fold enrichment (6-mer frequency, TF over GST control) with CRX.

For TCGAGC, the binding signal was 1.02 fold enrichment (6-mer frequency, TF over GST control) with FLI1; 1.01 fold enrichment (6-mer frequency, TF over GST control) with ELK3; 1.46 fold enrichment (6-mer frequency, TF over GST control) with HSF1; 1.04 fold enrichment (6-mer frequency, TF over GST control) with ETV2; 1.01 fold enrichment (6-mer frequency, TF over GST control) in the experiment with CRX.

As to GATTTA, the binding signal with FLI1 was 1.02 fold enrichment (6-mer frequency, TF over GST control); in the experiment with ELK3, 1.08 fold enrichment (6-mer frequency, TF over GST control); in the experiment with HSF1, 1.54 fold enrichment (6-mer frequency, TF over GST control); with ETV2, 1.05 fold enrichment (6-mer frequency, TF over GST control); with CRX, 2.33 fold enrichment (6-mer frequency, TF over GST control).

Take TGAATC: the binding signal was 1.03 fold enrichment (6-mer frequency, TF over GST control) in the experiment with FLI1; 1.03 fold enrichment (6-mer frequency, TF over GST control) with HSF1; 1.08 fold enrichment (6-mer frequency, TF over GST control) in the experiment with CRX.

On to TAAAGG, for which the binding signal with FLI1 was 1.04 fold enrichment (6-mer frequency, TF over GST control); in the experiment with ELK3, 1.1 fold enrichment (6-mer frequency, TF over GST control); with FEV, 1.02 fold enrichment (6-mer frequency, TF over GST control); in the experiment with HSF1, 1.15 fold enrichment (6-mer frequency, TF over GST control); with CRX it was 1.56 fold enrichment (6-mer frequency, TF over GST control); with ELF5, 1.1 fold enrichment (6-mer frequency, TF over GST control).

As for CTTAAG, the binding signal in the experiment with FLI1 was 1.06 fold enrichment (6-mer frequency, TF over GST control); in the experiment with ELK3, 1.03 fold enrichment (6-mer frequency, TF over GST control); in the experiment with FEV it was 1.05 fold enrichment (6-mer frequency, TF over GST control); in the experiment with HSF1, 1.7 fold enrichment (6-mer frequency, TF over GST control); with ETV2, 1.13 fold enrichment (6-mer frequency, TF over GST control); with CRX, 2.69 fold enrichment (6-mer frequency, TF over GST control). Moreover, the binding signal with ELF5 was 1.09 fold enrichment (6-mer frequency, TF over GST control).

Regarding CTAGAA, the binding signal is 1.06 fold enrichment (6-mer frequency, TF over GST control) with FLI1; 1.09 fold enrichment (6-mer frequency, TF over GST control) with ELK3; 6.29 fold enrichment (6-mer frequency, TF over GST control) with HSF1; 1.03 fold enrichment (6-mer frequency, TF over GST control) in the experiment with ETV2; 2.13 fold enrichment (6-mer frequency, TF over GST control) with CRX.

As to GGATCT, the binding signal with FLI1 was 1.08 fold enrichment (6-mer frequency, TF over GST control); with HSF1 it was 1.07 fold enrichment (6-mer frequency, TF over GST control); with CRX, 1.15 fold enrichment (6-mer frequency, TF over GST control); with ELF5, 1.17 fold enrichment (6-mer frequency, TF over GST control).

Consider GCTAAG, for which the binding signal is 1.13 fold enrichment (6-mer frequency, TF over GST control) with FLI1; 1.13 fold enrichment (6-mer frequency, TF over GST control) with HSF1; 1.07 fold enrichment (6-mer frequency, TF over GST control) with ETV2; 1.75 fold enrichment (6-mer frequency, TF over GST control) in the experiment with CRX; 1.01 fold enrichment (6-mer frequency, TF over GST control) in the experiment with ELF5.

Consider CATGCG, for which the binding signal in the experiment with FLI1 is 1.01 fold enrichment (6-mer frequency, TF over GST control); with HSF1 it was 1.07 fold enrichment (6-mer frequency, TF over GST control); in the experiment with ETV2, 1 fold enrichment (6-mer frequency, TF over GST control).
